FadD28 binding = inhibitors of Mycobacterium tuberculosis FadD28 bisubstrate binding; FadD28 bisubstrate probe binding, fluorescence polarization; inhibition, % at 12.5 µM; 0.22% of 360,000 active; AID 588549; in the data active = inhibition above about 8.5%, passing the limit was not always enough; inconclusive = no clear call, values can overlap the other calls
TcdB inh = inhibitors of Clostridioides difficile toxin B glycohydrolase. TcdB glycohydrolase enzymatic assay, plate reader. inhibition, % at 9.99 µM. 0.24% of 350,000 active. AID 652162; in the data active = inhibition above about 10%
Y pestis TopoI = blocks Yersinia pestis topoisomerase I activity; Y. pestis Topo-I cleavage product accumulation, plate reader; activity, % at 10 µM; 0.064% of 360,000 active; AID 504884; in the data active = activity above about 50%, passing the limit was not always enough; inconclusive = no clear call, values can overlap the other calls
PfHsp40 rescue = rescue of PfHsp40-mediated yeast toxicity. S. cerevisiae expressing PfHsp40, growth rescue, ATP luminescence. growth rescue, % at 12.5 µM. 0.68% of 340,000 active. AID 504582; in the data active = growth rescue above about 28%, passing the limit was not always enough; inconclusive = no clear call, values can overlap the other calls;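 also: yeast W303a lacking pdr1 and pdr3 grown in galactose medium; growth measured after three days at 30 °C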
PrP UTR inh = suppresses PrP 5' UTR mRNA reporter expression; cell-based PrP 5' UTR mRNA reporter, plate reader; inhibition, % (test concentration not listed); 0.35% of 340,000 active; in the data active = inhibition above about 52%; also: 0 = median of the neutral control wells
Mtb BioA inh = inhibitors of Mycobacterium tuberculosis BioA enzyme; purified M. tuberculosis BioA enzyme, plate reader; inhibition, % at 9.99 µM; 0.096% of 360,000 active; AID 602481; in the data active = inhibition above about 40%; inconclusive = no clear call, values can overlap the other calls
* marks the source's active call; other numbers are inactive results; ? = inconclusive; . = not tested or not shown. Compounds with a hit are over-represented: about 1.2% of the library has one in this group of screens.

SMILES	FadD28 binding	TcdB inh	Y pestis TopoI	PfHsp40 rescue	PrP UTR inh	Mtb BioA inh
[O-]C(=C(C(=S)Nc1cccc2ccccc12)[n+]1ccccc1)c1ccc2c(c1)OCCO2	-2	.	-10	35*	-12	.
COCCNC(=O)C[C@@H]1C[C@@H]2c3cc(NC(=O)Nc4ccccc4F)ccc3O[C@@H]2[C@@H](CO)O1	.	.	.	.	.	0
C[C@@H]1CN([C@H](C)CO)C(=O)c2cc(/C=C/c3ccccc3)cnc2O[C@H]1CN(C)C(=O)c1ccc2c(c1)OCO2	.	-2	.	.	.	-4
O=C(C[C@@H]1C[C@H]2c3cc(NC(=O)Nc4ccccc4)ccc3O[C@H]2[C@@H](CO)O1)NCCN1CCCCC1	.	-2	.	.	.	-1
C[C@H]1CN([C@@H](C)CO)S(=O)(=O)c2ccc(C#CCN(C)C)cc2O[C@H]1CN(C)C(=O)C1CCC1	.	1	.	.	.	-2
CN1CCN(C(=O)C[C@H]2CC[C@@H](NC(=O)Cc3ccccn3)[C@@H](CO)O2)CC1	.	1	.	.	.	-1
CCN(CC)S(=O)(=O)c1cccc(C(=O)NCC(c2ccccc2)N(C)C)c1 (stereo not given)	1	1	17	97*	0	.
Oc1c(Cl)cccc1Cc1cc(Cl)cc(Cl)c1O	12*	0	-6	406*	-54	3
O=C(C[C@@H]1CC[C@@H]2[C@H](COC[C@@H](O)CN2Cc2ccc(F)cc2)O1)NCc1ccccc1Cl	.	0	.	.	.	8
COc1ccccc1OCC(=O)Nc1ccc(-c2nnc(-c3ccco3)o2)cc1	-1	12*	4	0	-24	0
O=c1cc(-c2ccc(O)cc2)oc2c1ccc1ccccc12	0	0	-5	0	0	.
CNc1ccc(C=C2C=Cc3ccccc32)cc1	3	-6	-33	172*	-62	.
Cc1ccc(NC(=O)CSc2ccc(-c3ccccn3)nn2)cc1	-2	0	-8	103*	2	.
O=C(O)c1ccc(NS(=O)(=O)c2ccc3c(c2)C2C=CCC2C(c2ccccc2F)N3)cc1 (stereo not given)	43*	0	4	8	-11	.
CN(C)C(=O)C[C@@H]1C=C[C@H](NC(=O)C2CCC2)[C@H](CO)O1	.	0	.	.	.	2
Oc1cc(O)cc(/C=C/c2ccc(O)c(O)c2)c1	3	10*	-18	-3	-123	-2
Cc1ccc2nc(N3C(=O)CNC3=S)sc2c1	-3	-1	-3	2	-91	-1
COc1ccc(Cn2c(/C=C/c3ccccc3)nc3ccccc32)cc1	-10	.	-6	-1	-87	3
C/C=C/c1ccc2c(c1)O[C@H](CN(C)C(C)=O)[C@@H](C)CN([C@@H](C)CO)S2(=O)=O	.	1	.	.	.	1
CNC(=O)C[C@@H]1CC[C@@H]2[C@H](COc3ccc(NC(=O)c4ccc(OC)cc4)cc3C(=O)N2C)O1	.	1	.	.	.	1
O=C(Nc1nc2cc3c(cc2s1)OCO3)c1ccco1	1	1	6	-1	52	-2
O=C(O)c1ccc(Nc2nc(-c3cc4ccccc4oc3=O)cs2)cc1O	30*	0	-16	1	-15	.
O=C(Nc1ccc2c(c1)OCO2)N[C@H]1CC[C@H](CC(=O)N2CCN(c3ccccc3)CC2)O[C@H]1CO	.	-1	.	.	.	0
Clc1ccc(C2=Nc3cc(Cl)ccc3OC2)cc1	-3	0	-7	1	-69	.
Cc1cc(C)c2sc(NNC(=O)c3ccc(S(=O)(=O)N4CCc5ccccc5C4)cc3)nc2c1	0	0	28	364*	23	-1
SMILES	FadD28 binding	TcdB inh	Y pestis TopoI	PfHsp40 rescue	PrP UTR inh	Mtb BioA inh
COc1ccc(CN(C)C[C@@H]2OCCCC[C@@H](C)Oc3ccc(NC(=O)Nc4c(C)noc4C)cc3C(=O)N([C@@H](C)CO)C[C@H]2C)cc1	.	0	.	.	.	-1
O=C(C[C@H]1C[C@@H]2c3cc(NC(=O)NC4CCCC4)ccc3O[C@@H]2[C@@H](CO)O1)NCc1ccccn1	.	-1	.	.	.	.
Nc1[nH]c(=O)ncc1-c1ccc([N+](=O)[O-])cc1	.	0	.	.	.	.
CCCCCCn1c(=O)c(C(=O)Nc2ncccc2C)c(O)c2ccccc21	-3	1	-2	145*	13	-1
CC(=O)c1ccc2c(c1)C1C=CCC1C(C(=O)O)N2 (stereo not given)	40*	1	-13	10	-10	.
CC(=O)Nc1cccc(/C(C)=N/Nc2ccc(S(=O)(=O)Nc3ccccc3C(=O)O)cc2[N+](=O)[O-])c1	19*	1	-14	3	8	11
Cc1ccccc1/C=C1\SC(=S)N(/N=C/c2cc([N+](=O)[O-])ccc2O)C1=O	1	0	5	229*	-19	0
CO[C@H]1CN(C)C(=O)c2ccc(NS(=O)(=O)CC(F)(F)F)cc2OC[C@@H](C)N(C(=O)c2ccc3c(c2)OCO3)C[C@@H]1C	.	.	.	.	.	-4
Oc1ccccc1CNc1cccc2cccnc12	-2	-2	0	1	-31	.

From PubChem
